In PubChem BioAssay (EPA / NIEHS):
Results filed as inconclusive are left out. Active and inactive are the calls of the source. The calls were made as follows: active = hit-call score of the fitted dose curve at least 0.9, where 1 is the maximum; inconclusive = response in the unintended direction; inactive = score below 0.9.

experiment: ATG_XTT_Cytotoxicity: Cytotoxicity Assessment in the Attagene TRANS-FACTORIAL HepG2 Assay (AID 2283584)
Method: ATG_XTT_Cytotoxicity is a cell-based, single-readout assay that uses HepG2, a human liver cell line, with measurements taken at 24 hours after chemical dosing in a 24-well plate.ATG_XTT_Cytotoxicity is one of one assay component(s) measured or calculated from the ATG_XTT_Cytotoxicity assay. It is designed to make measurements of cell number, a form of viability reporter, as detected with […] signals by XTT cytotoxicity assay technology.Data from the assay component ATG_XTT_Cytotoxicity was analyzed into 1 assay endpoint. This assay endpoint, ATG_XTT_Cytotoxicity, was analyzed in the positive analysis fitting direction relative to DMSO as the negative control and baseline of activity. Using a type of viability reporter, loss-of-signal activity can be used to understand changes in the viability. Furthermore, this assay endpoint can be referred to as a primary readout, because the performed assay has only produced 1 assay endpoint. To generalize the intended target to other relatable targets, this assay endpoint is annotated to the cell cycle intended target family, where the subfamily is cytotoxicity.
Human liver HepG2 cells are transiently transfected with multiple reporter transcription units (MRTUs) in 6-well plates using FuGene 6 reagent (Roche; 3 ml FuGene/1 mg DNA). The MRTU constructs are regulated by a cis-regulating element (promoter). […] A major difference between the CIS and TRANS system is that in CIS activities of endogenous TFs are measured, whereas the TRANS assay evaluates changes in activities of exogenous, chimeric NR-Gal4 proteins. […] At the end of 24 hour incubation, total RNA was isolated using TriZol reagent (Invitrogen). The isolated RNA is then reverse-transcribed using oligo(dT) primer and Mo-MLV reverse transcriptase (Invitrogen) with DNAse I (Ambion) treatment for 30 min. The one-tenth of the produced cDNA was amplified by PCR using Taq DNA polymerase (Invitrogen) and two reporter sequence-specific primers. The PCR products were fluorescently labeled by primer extension with 6-arboxyfluorescein (6-FAM) 5'-labeled reporter sequence-specific primer (2 min at 95 C, 20 s at 68 C and 10 min at 72 C) and these products were digested with 5U of HpaI (New England Biolabs) for 2h at 37 C. The fragments were purified using Qiaquick PCR columns (Qiagen), analyzed on an ABI 3130xL genetic analyzer (Applied Biosystems) with peak positions identified by using a set of X-rhodamine (ROX)-labeled MapMarker1000 molecular weight standards (BioVentures). The raw capillary electrophoresis data was processed using Attagraph software (Attagene).

Q: Which outcome does the source give for CCCCNC(=O)OCC#CI here?
A: inactive

Q: For C=CCC1=C(C)C(OC(=O)C2C(C=C(C)C)C2(C)C)CC1=O (stereo not given), which outcome is on record?
A: inactive

Q: Which outcome does the source give for CCCC1COC(Cn2cncn2)(c2ccc(Cl)cc2Cl)O1 (stereo not given) here?
A: inactive

Q: For C=CC1(C)OC(=O)N(c2cc(Cl)cc(Cl)c2)C1=O (stereo not given), which outcome is on record?
A: inactive

Q: For COc1ccc(C(c2ccc(OC)cc2)C(Cl)(Cl)Cl)cc1, which outcome is on record?
A: inactive

Q: For COC(=O)N(OC)c1ccccc1COc1ccn(-c2ccc(Cl)cc2)n1, which outcome is on record?
A: inactive

Q: For C#CCOS(=O)OC1CCCCC1Oc1ccc(C(C)(C)C)cc1 (stereo not given), which outcome is on record?
A: inactive

Q: For CON(C)C(=O)Nc1ccc(Cl)c(Cl)c1, which outcome is on record?
A: inactive

Q: For OC(c1ccc(Cl)cc1)(c1cncnc1)c1ccccc1Cl (stereo not given), which outcome is on record?
A: inactive

Q: Which outcome does the source give for Oc1ccccc1-c1ccccc1 here?
A: inactive

Q: For CNC(=O)ON=CC(C)(C)SC, which outcome is on record?
A: inactive

Q: For COc1cnc(OC)n2nc(NS(=O)(=O)c3c(OCC(F)F)cccc3C(F)(F)F)nc12, which outcome is on record?
A: inactive

Q: With CCOP(=S)(OCC)SCn1c(=O)oc2cc(Cl)ccc21 as the compound, how does the outcome read?
A: inactive

Q: For CC(C)Oc1cc(-n2nc(C(C)(C)C)oc2=O)c(Cl)cc1Cl, which outcome is on record?
A: inactive

Q: Which outcome does the source give for CCCCC(CC)COC(=O)c1ccccc1C(=O)OCC(CC)CCCC (stereo not given) here?
A: inactive

Q: With Cc1cc(Cl)ccc1OCC(=O)O as the compound, how does the outcome read?
A: inactive

Q: For CCCCOC(=O)c1ccccc1C(=O)OCCCC, which outcome is on record?
A: inactive

Q: For COP(=S)(OC)Oc1nc(Cl)c(Cl)cc1Cl, which outcome is on record?
A: inactive

Q: With N#Cc1nn(-c2c(Cl)cc(C(F)(F)F)cc2Cl)c(N)c1S(=O)C(F)(F)F (stereo not given) as the compound, how does the outcome read?
A: inactive

Q: Which outcome does the source give for CO/C=C(/C(=O)OC)c1ccccc1Oc1cc(Oc2ccccc2C#N)ncn1 here?
A: inactive

Q: With CCCN(CCC)c1c([N+](=O)[O-])cc(S(N)(=O)=O)cc1[N+](=O)[O-] as the compound, how does the outcome read?
A: inactive

Q: Which outcome does the source give for COc1nc(NC(C)C)nc(NC(C)C)n1 here?
A: inactive

Q: For CNC(=S)S, which outcome is on record?
A: inactive

Q: With CCNc1nc(Cl)nc(NC(C)C)n1 as the compound, how does the outcome read?
A: inactive

Q: For CC(C)(C)c1ccc(CSc2cnn(C(C)(C)C)c(=O)c2Cl)cc1, which outcome is on record?
A: inactive
